The list is not random: actives were taken first. Their share in the collection is about 11%.
ALDH1A1 inh: qHTS Assay for Inhibitors of Aldehyde Dehydrogenase 1 (ALDH1A1). Aldehyde dehydrogenase 1A1 (Homo sapiens), P00352. Purified ALDH1A1, NADH fluorescence, propionaldehyde substrate. Potency, µM (top dose mostly 75.3 µM), hits mostly inhibitors. actives 7.3% (n = 220,000)
HPGD block: qHTS Assay for Inhibitors of HPGD (15-Hydroxyprostaglandin Dehydrogenase) | actives 4.3% (n = 150,000) | Potency, µM, actives largely listed as inhibitors | purified HPGD, NADH fluorescence kinetic, PGE2 substrate
Target sequence (P15428 whole entry, looked up): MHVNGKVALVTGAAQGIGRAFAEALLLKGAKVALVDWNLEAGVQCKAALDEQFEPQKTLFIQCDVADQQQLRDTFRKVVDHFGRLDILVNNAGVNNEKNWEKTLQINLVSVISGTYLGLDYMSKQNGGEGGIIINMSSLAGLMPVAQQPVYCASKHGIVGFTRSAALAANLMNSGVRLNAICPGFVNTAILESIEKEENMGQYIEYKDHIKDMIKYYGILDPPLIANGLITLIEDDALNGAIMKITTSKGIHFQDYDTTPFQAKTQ
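NADH formation kinetics: reaction with 30 uM PGE2 and 1 mM NAD+ (final), 20 nM enzyme, Tris-HCl pH 8 with Tween 20, after 15 min compound preincubation at room temperature. Fluorescence change, last versus first of five reads.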
PNC inhibitor: High Content Assay for Compounds that inhibit the Assembly of the Perinucleolar Compartment; PC3M PTB-GFP, PNC prevalence imaging, 16 h; stronger effect = lower value; AID 2417, 2010; activity change (PNC), negative = inhibition, % at 10 µM; actives 3.1% (n = 140,000);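 active = readout at or below -70, meaning at least 70% loss of cells showing the perinucleolar compartment, a nuclear body marking cancer cells; inconclusive = readout between -30 and a set limit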
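Read-out is percentage of cells bearing a perinucleolar compartment, from automated 20x imaging of fixed, Hoechst-stained PC3M PTB-GFP cells. Cells were seeded 4 h, then exposed 16 h to compound (23 nl of library stock) in duplicate plates.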
A number is an active result; i = inactive; ? = inconclusive; nt = not tested or not shown; [ ] = remark or other dose. Unless noted, calls come from the whole dose curve; as a rule, active = well fitted inhibition curve with a large enough effect (not every such curve was filed as active); inconclusive = small, poorly fitted or top-dose-only effect, or another doubt; inactive = no such curve, though single readings can be large or run the other way.

SMILES	ALDH1A1 inh	HPGD block	PNC inhibitor
O=C1/C(=C/c2ccc(F)cc2)SC(=S)N1Nc1ncc(C(F)(F)F)cc1Cl	?	i	i
Cc1ccc(C)c(N2CCN(c3cnn(-c4nc5ccccc5s4)c(=O)c3Cl)CC2)c1	i	?	i
CC(C)(C)c1ccc(OCC(=O)NNC(=O)c2cccnc2)cc1	i	nt	nt
Cn1c(=O)c2c(nc(Br)n2C/C=N/NC(N)=S)n(C)c1=O	i	nt	nt
CCOC(=O)c1ccccc1Nc1cc(C)nc2nc(C)nn12	i	2.2µM	i
COn1c(SC2CCCCC2)nc2ccccc2c1=O	31.6µM	31.6µM	?
COc1cccc(C(=O)Nc2cccc3c2ccc2cccn23)c1	i	nt	nt
COc1ccc(C2CC2C(C)=O)cc1 (stereo not given)	i	nt	nt
O=C(COC(=O)CCC(=O)c1cccs1)NC1CC1	i	nt	nt
O=C(O)Cc1sc(-c2ccc(Cl)cc2)nc1-c1ccccc1	?	?	i
Cc1cccc(NC(=S)NCCC(C)C)c1	i	28.2µM	i
COc1ccc(C(C)(C)C)cc1NC(=O)Cn1cnnn1	i	nt	nt
Cc1c(Cl)cccc1NC(=O)c1ccc(OCC(=O)NCc2ccccc2)cc1	i	i	i
Cc1ccc(S(=O)(=O)Cn2nnnc2CN2CCN(C(=O)c3ccco3)CC2)cc1	?	i	i
COC(=O)c1sc2ccccc2c1NC(=O)c1ccc(S(=O)(=O)N2CCC(C)CC2)cc1	i	i	i
Cc1ccc2nc3ccc(N4CCCCCCC4)nn3c(=O)c2c1	10µM	i	?
Cc1ccccc1S(=O)(=O)c1c(C)cc(C)n(CC(C)C)c1=O	7.9µM	i	i
COC(=O)NC(/C(C(=O)OC)=C(\C)NCc1ccccc1)c1cccc(C)c1 (stereo not given)	i[13.5 µM]	nt	nt
Cc1ccc(-c2noc(CCC(=O)NCCN3CCOCC3)n2)cc1	i	i	i
N#CC1=C(N)N(c2ccc(F)cc2)C2=C(C1c1ccc(O)cc1)S(=O)(=O)CC2 (stereo not given)	11µM	nt	nt
COc1ccccc1/C=N/N1C(=O)C(CC(=O)Nc2ccc([N+](=O)[O-])cc2OC)SC1=Nc1cccc(C)c1C (stereo not given)	i	nt	nt
COc1ccc(-n2c(=O)c(-c3ccc(F)cc3)nc3cnc(N4CCOCC4)nc32)cc1	i	nt	nt
COc1ccc(NC(=O)CSc2nnc(Cc3cccn3C)n2-c2ccc(F)cc2)cc1OC	25µM	i	i
COc1ccc(-c2nnc3sc(-c4ccccc4OC)nn23)cc1	i	?	?
N#CC(C#N)=C1C=C2C=C(N3CCCCC3)CCC2CC1 (stereo not given)	i	i	-118
SMILES	ALDH1A1 inh	HPGD block	PNC inhibitor
O=C(CCn1cnc2ccccc2c1=O)Nc1nc(-c2ccc(Br)cc2)cs1	i	i	i
O=C(NC1CCCC1)C(c1ccc(F)cc1)N(Cc1ccccc1Cl)C(=O)CCl (stereo not given)	i	i	i
COc1ccc2nc3oc(C(=O)N4CCCCC4)cc3cc2c1	?	?	-100
O=C(O)c1ccccc1C(=O)NNc1ccc(Cl)cc1Cl	25µM	nt	nt
Cc1noc(C)c1COc1ccc(C(=O)OCC(=O)Nc2cccc(S(=O)(=O)N3CCOCC3)c2)cc1	i	i	i
COc1cc(NC(=O)CCN2CCN(Cc3ccccc3)CC2)cc(OC)c1	11µM	i	i
Fc1ccc(C2C3=C(Nc4ncnn42)c2ccccc2OC3c2ccncc2)cc1 (stereo not given)	?	?	i
Cc1ccc(C(=O)N2N=C3c4ccccc4S(=O)(=O)N3[C@H]2N(C)C)cc1	i	nt	nt
CC(C)CN1C(=O)c2ccc(C(=O)Nc3ccncc3)cc2C1=O	0.63µM	i	i
COc1ccc(C(=O)O/N=C2\CCS(=O)(=O)c3sccc32)cc1	i	nt	nt
C=C(C)C(=O)c1ccc(OC)cc1	i	i	nt
Cc1cc(=O)c2ccccc2n1CC(=O)NCc1ccccc1	i	i	-96
O=C1CN(c2ccc(Cl)cc2)C2(CCCCC2)S1	i	i	i
O=C1CCCN1CCCNCC(=O)N1c2ccccc2Sc2ccccc21	35µM	i	i
O[C@H](CN1CCN(c2cccc(Cl)c2)CC1)C(c1ccccc1)c1ccccc1	i	i	nt
